# An excerpt weighted towards active compounds, which were near 7.9% of everything screened.
# HCMV inh: inhibitors of human cytomegalovirus; activity change, negative = inhibition, % at 57.5 µM; AID 1259415; HFF cells, HCMV-luciferase reporter, 72 h; active compounds read low; hit rate 4.5% among 410,000; in the data active = activity change below about -60%; inconclusive = no clear call, values can overlap the other calls; inactive = above about -39%
#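 Human foreskin fibroblasts infected with luciferase-reporter HCMV at MOI 1 PFU/cell, compounds at two doses. Luciferase measured 72 h post infection; normalized to buffer-only basal and Salinomycin (10uM) controls.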
# MARV entry inh: inhibitors of Marburg virus binding or cell entry; hit rate 1.8% among 300,000; Potency, µM (top dose mostly 37.8 µM), inactives show at the highest dose activity change, negative = inhibition, actives largely listed as inhibitors; Marburg virus pseudotyped entry inhibition, cell reporter; calls by dose curve; tested in HEK293 cells; note: potency is the fitted concentration of half-maximal effect
# Lassa entry inh: Lassa virus entry inhibition | hit rate 1.2% among 300,000 | Potency, µM (highest dose often 37.9 µM), inactives show top-dose activity change, negative = inhibition, hits mostly inhibitors | Lassa virus pseudotype entry inhibition, cell reporter; calls by dose curve; tested in HEK293 cells; note: potency is the fitted concentration of half-maximal effect; nearly all actives have a fitted effect of over 50% in size
# HCV inhibitor: blocks hepatitis C virus; Huh7.5.1 HCVcc-Cre infection, luciferase reporter, 44 h; hit rate 3.4% among 340,000; AID 651820; Potency, µM (doses to about 41.8 µM), for inactives: top-dose activity change, negative = inhibition, actives largely listed as inhibitors; active = well fitted inhibition curve with a large enough effect; inconclusive = small, poorly fitted or top-dose-only effect, or another doubt; inactive = no such curve, though single readings can be large or run the other way; note: potency is the fitted concentration of half-maximal effect
#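 HCVcc-Cre virus at an moi near 0.5 was added right after compound to cells cultured 4 h from seeding (1,000 cells/well). Luciferase activity was determined 44 h later, 15 min after substrate addition at RT.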
# FMDV inh: antivirals against foot and mouth disease virus; FMDV antiviral cell-based qHTS; hit rate 1.2% among 410,000; AID 1159524; Potency, µM (highest dose often 57.9 µM), without a hit: at the top dose activity change, negative = inhibition, most hits filed as inhibitors; calls by dose curve; tested in HEK293T cells; note: read-out not given here; potency is the fitted concentration of half-maximal effect; nearly all actives have a fitted effect of over 45% in size
# Numbers without * were called inactive; ? = inconclusive; / = no result shown; ! = not active in a repeat; [ ] = dose if it differs, or a comment. % is set by controls: 0 for no effect and ±100 for the full control effect.
SMILES,HCMV inh,MARV entry inh,Lassa entry inh,HCV inhibitor,FMDV inh
CN(C)S(=O)(=O)Oc1ccc(C(=O)Nc2cccc(Cl)c2)cc1,-20,?,-23%[46.1 µM],-4%,2%
CC(C)N1CCc2c(sc(NC(=O)c3ccc4ccccc4c3)c2C(N)=O)C1,-7,/,/,8.9µM*,-4%
COc1cc(NC(=O)COn2nnc3ccc(S(C)(=O)=O)cc32)cc(OC)c1,-68*,14%[46.1 µM],?,-17%,-13%
COCCN1C(=O)c2oc3cc(C)cc(C)c3c(=O)c2C1c1cccc(O)c1 (stereo not given),-4,-24%[46.1 µM],6%[46.1 µM],/,-9%
CCOc1ccc(CNC(=O)c2cccc(NC(=O)N3CCSc4ncccc43)c2)cc1OC,?,/,?,/,14µM*
O=C(NC1CCCCC1)C1CCCN(S(=O)(=O)c2ccc(F)cc2)C1 (stereo not given),-81*,-1%[46.1 µM],-4%,7%,-13%
COc1cc(NC(=O)C(CC(C)C)NS(=O)(=O)c2ccc3c(c2)oc(=O)n3C)c(C(=O)O)cc1OC (stereo not given),25,?,0%[46.1 µM],/,-19%
C=CCc1cccc(/C=N/NC(=O)CNc2ccccc2OC)c1O,-98*,/,/,?,-26%
CCN(C(=O)CSc1nnc(-c2cc3occc3n2C)n1-c1ccccc1C)c1ccccc1,14,/,?,/,5%
Cc1ccc(C(=O)NCCNC(=O)COc2ccc(C)c(C)c2)cn1,-7,21%[46.1 µM],25%,4%,-4%
CCCC(=O)NC(c1ccc(C)cc1)c1ccc2cccnc2c1O (stereo not given),/,2.8µM*,?,3.5µM*,-16%
COc1cccc(C(=O)OCC(=O)N2CCC(Cc3ccccc3)CC2)c1OC,28,/,/,-24%,?
Cc1c(C(=O)N2CCN(Cc3ccc4c(c3)OCO4)CC2)sc2ncnc(N3CCN(c4ccccc4F)CC3)c12,-76*,/,/,?,28µM*
N/C(=N\N=C\c1ccc(Cl)cc1)N/N=C/c1ccc(Cl)cc1,6,/,/,/,/
CCOc1ccc(OCC)c(NC(=O)C(NS(=O)(=O)c2ccc(Br)s2)c2ccccc2)c1 (stereo not given),-13,-6%[46.1 µM],-6%[46.1 µM],/,9%
C/C(=N/NC(=O)c1ccccn1)c1ccncc1,29,?,6%,38%,48%
Cc1ccc2[nH]c(=O)c(C(c3nnnn3C3CCCC3)N3CCCc4ccccc43)cc2c1 (stereo not given),133,5.8µM*,?,-22%,5%
CCOc1ccccc1NC(=O)COn1nnc2ccccc21,33,?,1%,13µM*,8%
CN(C)CC/C=C1\c2ccccc2Sc2ccc(Cl)cc21,-7,?,?,?,-23%
COc1ccc(-n2nnnc2S(=O)(=O)CC(=O)N2CCCCC2)cc1,/,/,/,?,20µM*
Cc1[nH]n(-c2ccccc2)c(=O)c1/C=N/NC(=O)c1ccc(O)cc1O,/,/,/,6%,15%
CN(Cc1ccco1)C(=O)[C@H](Cc1ccccc1)NC(=O)CC[C@H]1O[C@@H](n2ccc(=O)[nH]c2=O)[C@H](O)[C@@H]1O,-14,/,/,/,-6%
FC(F)Sc1ccc(NC(=S)NCC2CCCCC2)cc1,-97*,-26%,-26%,32µM*,9%
O=C(NC(=C(Cl)Cl)S(=O)(=O)c1ccc(Cl)cc1)c1ccccc1,?,/,/,?,28µM*
O=C(Nc1ccc(N2CCOCC2)cc1)c1cccc(S(=O)(=O)N2CCCCC2)c1,-21,7%,11%,10µM*!,?
SMILES,HCMV inh,MARV entry inh,Lassa entry inh,HCV inhibitor,FMDV inh
CC(C)(C)C(=O)Cn1ncc(Br)c(Br)c1=O,-101*,/,/,10µM*,?
O=C1/C(=C/c2ccccc2)CN(C(=O)CCN2CCOCC2)C/C1=C\c1ccccc1,-33,?,1.4µM*,?,8.9µM*
Cc1c(C(=O)N2CCN(Cc3ccc4c(c3)OCO4)CC2)sc2ncnc(N3CCN(c4ccccc4)CC3)c12,-86*,/,/,?,2.5µM*
COc1ccc(C(=O)Nc2ccc(NC(=O)C3CC3)nc2)cc1,-34,-6%[46.1 µM],10%,3%,0%
COc1cc(OC)c2c(C)c(CC(=O)NCc3ccccc3OC)c(=O)oc2c1,-7,-4%[46.1 µM],0%[46.1 µM],/,-10%
COc1ccc(C(=O)c2sc3nc(C)cc(-c4cccs4)c3c2N)cc1,-36,-5%,5%,?,-15%
CC(C)SCCCOc1ccc(C(C)(C)C)cc1,-86*,5%,14%,5%,42%
O=[N+]([O-])c1ccc(N=Nc2c(O)[nH]c3ccc(F)cc23)cc1,-29,?,?,-21%,-1%

# Screens from PubChem BioAssay.
